From PubChem BioAssay (NCATS)
“And” between values parts separate entries of the source, which are not always exact repeats. Identical values can stand only once. Inconclusive results are not listed. The source made the active and inactive calls. Unless noted, the call rests on the fitted dose curve; in most records, active means well fitted curve in the direction sought with a large enough effect; inconclusive means small, poorly fitted or top-dose-only effect, or another doubt; inactive means no such curve, though single readings can be large; an effect the other way counts as inactive or inconclusive.

Columns and labels:
MKL-2 = experiment: qHTS assay to identify novel small-molecules to repurpose for Merkel cell carcinoma treatment (AID 1296009); details: MCC and control cell lines, CellTiter-Glo viability, 72 h; series mostly up to 46 µM; further: nearly all actives have a fitted effect of over 60% in size; further: potency means the concentration at half of the fitted maximal effect
Outline: (§1)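 Cells were treated for 72 hr at 37 degree celsius with compounds in 8- or 11-point dose response. Viability was read by CellTiter-Glo luminescence, normalized to no-cell (cytotoxicity) and DMSO controls.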

UISO = experiment: as above; details: MCC and control cell lines, CellTiter-Glo viability, 72 h; series mostly up to 46 µM
Outline: as §1

WaGa = experiment: as above; details: MCC and control cell lines, CellTiter-Glo viability, 72 h; series mostly up to 46 µM
Outline: as §1

C33A = experiment: Primary qHTS to identify gynecologic anti-cancer compounds using libraries of approved drugs and bioactive compounds (AID 1345084); details: Gynecologic cancer cell panel viability, ATPlite luminescence, 48 h; series mostly up to 57.5 µM; further: nearly all actives have a fitted effect of over 55% in size; further: potency means the concentration at half of the fitted maximal effect
Outline: (§2)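 In this quantitative HTS, cell killing is estimated from loss of ATP-dependent luciferase light. Cells see five compound concentrations over a 48 h exposure.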

CASKI = experiment: as above; details: Gynecologic cancer cell panel viability, ATPlite luminescence, 48 h; series mostly up to 57.5 µM
Outline: as §2

Es-2 = experiment: as above; details: Gynecologic cancer cell panel viability, ATPlite luminescence, 48 h; series mostly up to 57.5 µM
Outline: as §2

Hek293T = experiment: as above; details: Gynecologic cancer cell panel viability, ATPlite luminescence, 48 h, control line for the selectivity index; series mostly up to 57.5 µM
Outline: as §2

JEG-3 = experiment: as above; details: Gynecologic cancer cell panel viability, ATPlite luminescence, 48 h; series mostly up to 57.5 µM
Outline: as §2

PA-1 = experiment: as above; details: Gynecologic cancer cell panel viability, ATPlite luminescence, 48 h; series mostly up to 57.5 µM
Outline: as §2

SKOV3 = experiment: as above; details: Gynecologic cancer cell panel viability, ATPlite luminescence, 48 h; series mostly up to 57.5 µM
Outline: as §2

Tov-21-G = experiment: as above; details: Gynecologic cancer cell panel viability, ATPlite luminescence, 48 h; series mostly up to 57.5 µM
Outline: as §2

Tov112D = experiment: as above; details: Gynecologic cancer cell panel viability, ATPlite luminescence, 48 h; series mostly up to 57.5 µM
Outline: as §2

[1] = Drug repurposing screens with cells derived from glioblastoma tumor samples (AID 1345199); details: GBM patient neurospheres viability, ATP luminescence, 48 h; further: nearly all actives have a fitted effect of over 40% in size; further: potency means the concentration at half of the fitted maximal effect; on activity, negative = cell killing: on the % scale 0 is the no-effect control and ±100 the full control effect
Outline: (§3)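 Four patient lines of CD133+ GBM neurospheres were screened at several concentrations; hits were retested in those lines plus three slower-growing GBM lines, using 48-hour treatment and ATP-based viability.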

astro = experiment: as above; details: viability, ATP luminescence, 48 h; series mostly up to 45.9 µM
Outline: as §3

HeLa = experiment: Primary qHTS to identify gynecologic anti-cancer compounds using libraries of approved drugs and bioactive compounds (AID 1345084); details: Gynecologic cancer cell panel viability, ATPlite luminescence, 48 h; series mostly up to 57.5 µM; further: nearly all actives have a fitted effect of over 55% in size; further: potency means the concentration at half of the fitted maximal effect
Outline: as §2

[2] = molecular target: Nuclear receptor subfamily 1 group I member 2 (Rattus norvegicus) (UniProt Q9R1A7); experiment: qHTS assay for small molecule activators of the rat pregnane X receptor (rPXR) signaling pathway (AID 651751; call rule not given here; further: 0% is about no effect); details: rPXR reporter cells, luciferase (One-Glo), 24 h
Chain of Nuclear receptor subfamily 1 group I member 2 (Rattus norvegicus) (Q9R1A7 whole entry, looked up): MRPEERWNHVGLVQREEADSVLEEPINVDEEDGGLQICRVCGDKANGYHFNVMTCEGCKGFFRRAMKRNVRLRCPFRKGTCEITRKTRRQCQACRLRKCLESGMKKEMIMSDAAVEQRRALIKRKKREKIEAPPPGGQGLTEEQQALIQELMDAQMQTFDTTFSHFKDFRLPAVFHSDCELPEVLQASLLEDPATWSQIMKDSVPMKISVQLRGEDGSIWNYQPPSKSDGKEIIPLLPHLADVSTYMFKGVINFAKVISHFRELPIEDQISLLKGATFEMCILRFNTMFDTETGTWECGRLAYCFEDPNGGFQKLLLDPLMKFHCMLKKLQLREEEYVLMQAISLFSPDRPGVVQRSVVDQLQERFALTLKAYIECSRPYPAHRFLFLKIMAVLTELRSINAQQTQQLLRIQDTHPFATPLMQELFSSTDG

OV90 = experiment: Primary qHTS to identify gynecologic anti-cancer compounds using libraries of approved drugs and bioactive compounds (AID 1345084); details: Gynecologic cancer cell panel viability, ATPlite luminescence, 48 h; series mostly up to 57.5 µM; further: nearly all actives have a fitted effect of over 55% in size; further: potency means the concentration at half of the fitted maximal effect
Outline: as §2

CAOV3 = experiment: as above; details: Gynecologic cancer cell panel viability, ATPlite luminescence, 48 h; series mostly up to 57.5 µM
Outline: as §2

[3] = qHTS assay to identify inhibitors of the type 1 interferon - major histocompatibility complex class I in skeletal muscle: Counter screen cell viability and HiBit confirmation (AID 1347412); details: iHSKM muscle cells + IFN-b, HiBiT or CellTiter-Glo, 24 h; HiBiT; further: potency means the concentration at half of the fitted maximal effect; nearly all actives have a fitted effect of over 60% in size
Outline: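 HLA-B*08:01–HiBiT knock-in immortalized human myoblasts (C25cl48) stimulated with 4.0 ng/ml human IFN-beta and dosed with compound in a 12-point 1:3 titration (top final 46 uM). After 24 hrs at 37 C, HiBiT lytic luminescence or CellTiter Glo ATP read out.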

[4] = at 45.9 µM (top of the series), tumour line B
[5] = at 46.1 µM (top of the series), tumour line C
[6] = at 20 µM (top of the series), tumour line C
[7] = at 21.2 µM (top of the series), tumour line B
[8] = at 21.2 µM (top of the series), tumour line D
[9] = at 21.3 µM (top of the series), tumour line A

CNCCC(Oc1ccccc1OC)c1ccccc1 (stereo unspecified)
inactive: Potency (MKL-2) | Potency (UISO) | Potency (WaGa) | Potency (C33A) | Potency (CASKI) | Potency (Es-2) | Potency (Hek293T) | Potency (JEG-3) | Potency (PA-1) | Potency (SKOV3) | Potency (Tov-21-G) | Potency (Tov112D) | activity, negative = cell killing [1, 4] -10.4% | activity, negative = cell killing ([1]; at 45.9 µM (top of the series), tumour line D) -19.1% | activity, negative = cell killing [1, 5] -16.2% | Potency (astro)
active: Potency ([1]; tumour line A) 12.6 µM

Nc1nc(N)c2nc(-c3ccccc3)c(N)nc2n1
active: Potency (WaGa) 26.6 µM | Potency (C33A) 10 µM | Potency (Es-2) 15.8 µM | Potency (Tov-21-G) 20 µM | Potency ([1]; tumour line A) 12.6 µM | Potency ([1]; tumour line B) 28.2 µM
inactive: Potency (HeLa) | Potency (JEG-3) | Potency (SKOV3) | activity, negative = cell killing [1, 5] 0.453% | max response [2] 0.808% and 7.32%

COc1ccc([C@@H]2Sc3ccccc3N(CCN(C)C)C(=O)[C@@H]2OC(C)=O)cc1
inactive: Potency (C33A) | Potency (CASKI) | Potency (Es-2) | Potency (Hek293T) | Potency (JEG-3) | Potency (OV90) | Potency (PA-1) | Potency (SKOV3) | Potency (Tov-21-G) | Potency (Tov112D) | activity, negative = cell killing [1, 5] -13.9%

COC(=O)C1=C(C)NC(C)=C(C(=O)OC(C)(C)CN(C)CCC(c2ccccc2)c2ccccc2)C1c1cccc([N+](=O)[O-])c1 (stereo unspecified)
active: Potency ([1]; tumour line A) 2 µM | Potency ([1]; tumour line C) 5.8 µM | Potency ([1]; tumour line D) 5.01 µM
inactive: Potency (C33A) | Potency (CAOV3) | Potency (CASKI) | Potency (Es-2) | Potency (Hek293T) | Potency (JEG-3) | Potency (OV90) | Potency (PA-1) | Potency (Tov-21-G) | Potency (Tov112D)

Nc1ncn([C@@H]2O[C@H](CO)[C@@H](O)[C@H]2O)c(=O)n1
active: Potency (UISO) 9.44 µM | Potency (WaGa) 16.8 µM | Potency (Es-2) 3.98 µM | Potency (JEG-3) 10 µM | Potency (PA-1) 10 µM | Potency (Tov-21-G) 12.6 µM | Potency [3] 14 µM
inactive: Potency (OV90)

CC(=O)OC(C)C[N+](C)(C)C (stereo unspecified)
inactive: Potency (UISO) | Potency (WaGa) | Potency (C33A) | Potency (CAOV3) | Potency (CASKI) | Potency (Es-2) | Potency (Hek293T) | Potency (JEG-3) | Potency (OV90) | Potency (PA-1) | Potency (SKOV3) | Potency (Tov-21-G) | Potency (Tov112D) | activity, negative = cell killing [1, 6] 12% | activity, negative = cell killing [1, 7] 6.44% | activity, negative = cell killing [1, 8] -7.66% | activity, negative = cell killing [1, 9] -14.4% | Potency (astro)

CCN(CC)CCCN(c1ccccc1)C1Cc2ccccc2C1
active: Potency (astro) 12.6 µM
inactive: Potency (UISO) | Potency (CASKI) | Potency (Es-2) | Potency (HeLa) | Potency (JEG-3) | Potency (PA-1) | Potency (Tov-21-G) | Potency (Tov112D)

COCCOC(=O)C1=C(C)NC(C)=C(C(=O)OC(C)C)C1c1cccc([N+](=O)[O-])c1 (stereo unspecified)
inactive: Potency (C33A) | Potency (CAOV3) | Potency (CASKI) | Potency (Es-2) | Potency (Hek293T) | Potency (JEG-3) | Potency (OV90) | Potency (PA-1) | Potency (SKOV3) | Potency (Tov-21-G) | Potency (Tov112D) | activity, negative = cell killing [1, 4] -4.05% | activity, negative = cell killing [1, 5] -1.16%
active: Potency (WaGa) 26.6 µM | Potency ([1]; tumour line A) 14.1 µM

CN1CCN(C2=Nc3ccccc3Oc3ccc(Cl)cc32)CC1
active: Potency ([1]; tumour line A) 12.6 µM
inactive: Potency (UISO) | Potency (WaGa) | Potency (C33A) | Potency (CAOV3) | Potency (CASKI) | Potency (Es-2) | Potency (HeLa) | Potency (Hek293T) | Potency (JEG-3) | Potency (PA-1) | Potency (SKOV3) | Potency (Tov-21-G) | Potency (Tov112D) | activity, negative = cell killing [1, 6] -15.4% | activity, negative = cell killing [1, 7] -17.3% | activity, negative = cell killing [1, 8] -18.3% | Potency (astro)

COC(=O)[C@@H](N)Cc1ccc(O)c(O)c1
inactive: Potency (UISO) | Potency (C33A) | Potency (CAOV3) | Potency (CASKI) | Potency (Es-2) | Potency (Hek293T) | Potency (JEG-3) | Potency (OV90) | Potency (PA-1) | Potency (SKOV3) | Potency (Tov-21-G) | Potency (Tov112D)

CCc1cccc(N(C)C(N)=Nc2cccc3ccccc23)c1
inactive: Potency (UISO) | Potency (C33A) | Potency (CAOV3) | Potency (CASKI) | Potency (Es-2) | Potency (HeLa) | Potency (Hek293T) | Potency (JEG-3) | Potency (Tov-21-G)

COc1cc2c(cc1OC)-c1cc(=Nc3c(C)cc(C)cc3C)n(C)c(=O)n1CC2
active: Potency (astro) 17.8 µM
inactive: Potency (CAOV3) | Potency (Hek293T) | Potency (OV90)

CNCCCN1c2ccccc2CCc2ccccc21
inactive: Potency (C33A) | Potency (Es-2) | Potency (HeLa) | Potency (Hek293T) | Potency (JEG-3) | Potency (PA-1) | Potency (Tov-21-G) | activity, negative = cell killing [1, 6] 14.5%
active: Potency ([1]; tumour line A) 8.91 µM

CC[N+](C)(C)c1cccc(O)c1
inactive: Potency (C33A) | Potency (CAOV3) | Potency (CASKI) | Potency (Es-2) | Potency (HeLa) | Potency (Hek293T) | Potency (JEG-3) | Potency (OV90) | Potency (PA-1) | Potency (SKOV3) | Potency (Tov-21-G) | Potency (Tov112D) | activity, negative = cell killing [1, 6] -0.675% | activity, negative = cell killing [1, 7] -16.9% | activity, negative = cell killing [1, 8] -14.7% | activity, negative = cell killing [1, 9] -22.7% | Potency (astro)
